This is a sample that favours compounds with a hit; in the whole collection about 21% have one here.
Pf growth 48h = inhibits P. falciparum growth in the first generation, 48 h; AID 504832; 310,000 tested, 5.9% active; Potency, µM (titrated, usually from 28.7 µM), for inactives: at the top dose activity change, negative = inhibition, usual class: inhibitors; P. falciparum luciferase growth in erythrocytes, 48 h; further: potency means the concentration at half of the fitted maximal effect; on the % scale 0 is the no-effect control and ±100 the full control effect
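In quantitative HTS format, infected erythrocytes bearing luciferase-reporter parasites were treated for a single generation at 37 C. Luminescence after adding detection reagent served as the growth measure.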
Pf growth 96h = inhibits malaria parasite growth, 96 h; P. falciparum luciferase reporter growth, 96 h; Potency, µM (series often up to 28.7 µM), for the others: at the highest dose activity change, negative = inhibition, most hits filed as inhibitors; 320,000 tested, 6.9% active; AID 504834; further: potency means the concentration at half of the fitted maximal effect; on the % scale 0 is the no-effect control and ±100 the full control effect
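Parasite growth measured via integrated firefly luciferase reporter in P. falciparum. Infected erythrocytes at 2% hematocrit, 0.05% parasitemia final were treated 96 hours at 37 C under 5% CO2, and luminescence was read.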
Shiga toxin inh = Shiga toxin inhibition. inhibition, % at 38.7 µM. Vero cells, Shiga toxin protein synthesis inhibition reporter. 290,000 tested, 9.2% active; in the data active means inhibition mostly above about 28%, no sharp cut-off; inactive means mostly below about 43%; further: 0% is about no effect
Cycloheximide cs = affects cycloheximide protein synthesis inhibition readout, counter-screen; max response, %; 300,000 tested, 12% active; cell reporter, cycloheximide protein synthesis inhibition counterscreen; AID 2314; in the data active means max response mostly above about 13%, no sharp cut-off; inactive means mostly below about 14%; further: read at 38.3 µM for the half of the compounds with a filed dose; 0% is about no effect
Active calls of the source: *; [ ] = another dose, or the depositor's remark. Unless noted, the call rests on the fitted dose curve; in most records, active means well fitted inhibition curve with a large enough effect; inconclusive means small, poorly fitted or top-dose-only effect, or another doubt; inactive means no such curve, though single readings can be large or run the other way.

Screening CC(OC(=O)c1ccccc1CCc1ccccc1)C(N)=O (stereo not given) returned Pf growth 48h 4%, Pf growth 96h 1%, Shiga toxin inh -8 and Cycloheximide cs -3.
For O=C(COc1coc(CN2CCN(c3ccccc3)CC2)cc1=O)NC1CCCCC1 the results were Pf growth 48h 12µM* and Pf growth 96h inconclusive.
c1ccc(Cn2nnc3ccccc32)cc1 was read as Pf growth 48h 0%, Pf growth 96h inconclusive, Shiga toxin inh 5 and Cycloheximide cs 7.
For Cc1ccccc1Cn1c(O)c(N=NC(=S)Nc2ccccc2F)c2ccccc21 the results were Pf growth 48h 1.5µM*, Pf growth 96h 6%, Shiga toxin inh -14 and Cycloheximide cs 1.
Screening CCC1SC(=NC(=O)c2ccc(Cl)c(Cl)c2)NC1=O (stereo not given) returned Pf growth 48h 19%, Pf growth 96h -19%, Shiga toxin inh 43 and Cycloheximide cs 20*.
`CCc1cccc(NC(=S)N(CCOC)C(C)c2ccco2)c1` (stereo not given) gave Pf growth 48h -3%, Pf growth 96h inconclusive, Shiga toxin inh -6 and Cycloheximide cs 5.
For CS(=O)(=O)N1CCC(Oc2ccccc2C(=O)NC2CCCCCC2)CC1 the results were Pf growth 48h -35%, Pf growth 96h 11%, Shiga toxin inh 13 and Cycloheximide cs 17*.
`Cc1ccc(C(=O)N/N=C2\CCCc3ccccc32)c(C)c1` gave Pf growth 48h 110%, Pf growth 96h 274%, Shiga toxin inh 71* and Cycloheximide cs 49*.
Screening Cc1cc(C)c(C#N)c(SCc2ccccc2[N+](=O)[O-])n1 returned Pf growth 48h 7%, Pf growth 96h -10%, Shiga toxin inh -8 and Cycloheximide cs 0.
For Cc1ccc(C(=O)Nc2ccc(Cl)cc2C(F)(F)F)c(Cl)c1 the results were Pf growth 48h 63%, Pf growth 96h 41%, Shiga toxin inh 56* and Cycloheximide cs 31*.
Screening O=C1/C(=C/c2ccccn2)COc2ccccc21 returned Pf growth 48h 48%, Pf growth 96h -4%, Shiga toxin inh 78* and Cycloheximide cs 27*.
`COc1ccccc1/C=C\C=N\NC(=O)c1ccco1` gave Pf growth 48h -9%, Pf growth 96h -21%, Shiga toxin inh 153* and Cycloheximide cs 39*.
`Cc1ccsc1C1NC(=O)c2c(sc3c2CCCC3)N1` (stereo not given) gave Pf growth 48h 250%, Pf growth 96h 231%, Shiga toxin inh active and Cycloheximide cs 28*.
Screening N#Cc1nc(-c2ccccc2Cl)oc1N1CCOCC1 returned Pf growth 48h -16%, Shiga toxin inh 18 and Cycloheximide cs 17*.
`Cn1cc([N+](=O)[O-])c(C(=O)n2cccn2)n1` gave Pf growth 48h 26%, Pf growth 96h -3%, Shiga toxin inh 3 and Cycloheximide cs 0.
For CCSc1nnc(NC(=O)NC2CCCCC2)s1 the results were Pf growth 48h 198%, Pf growth 96h inconclusive, Shiga toxin inh 49* and Cycloheximide cs 36*.
`CCOc1ccccc1NC(=S)N1CCN(c2nc(-c3cccc(OC)c3)cs2)CC1` gave Pf growth 48h inconclusive, Pf growth 96h 22%, Shiga toxin inh 47 and Cycloheximide cs 13.
Screening O=C(Nc1ccc(-c2nc3ccccc3o2)cc1)c1cc(-n2cnnc2)ccc1Cl returned Pf growth 48h 12µM*, Pf growth 96h 15µM*, Shiga toxin inh 56* and Cycloheximide cs 23*.
`COc1ccc(C(=O)OCC(=O)Nc2c(C)cccc2C)c(OC)c1OC` gave Pf growth 48h -3%, Pf growth 96h 4%, Shiga toxin inh -6 and Cycloheximide cs -3.
`COc1ccc(C2=C(CC(=O)O)C(=O)CC2)cc1` gave Pf growth 48h 24%, Pf growth 96h 0%, Shiga toxin inh 13 and Cycloheximide cs 5.
O=C(Nc1ccon1)c1ccc2c(c1)OCO2 was read as Pf growth 48h 82%, Shiga toxin inh 31* and Cycloheximide cs 43*.
`Cn1c(C(=O)NCc2ccccc2)cc2oc3ccccc3c21` gave Pf growth 48h 72%, Shiga toxin inh 85* and Cycloheximide cs 46*.
`COc1cccc(NC(=O)N2CCN(c3nc(-c4cccc(OC)c4)cs3)CC2)c1` gave Pf growth 48h inconclusive, Pf growth 96h inconclusive, Shiga toxin inh 2 and Cycloheximide cs 10.
For Cc1nc2ccccc2c2c1C(=O)NC2=O the results were Pf growth 48h 21%, Pf growth 96h 32%, Shiga toxin inh 1 and Cycloheximide cs -2.

Compound activity (PubChem)
